Bcl-xL primary: inhibitors of human Bcl-xL | GST-Bcl-xL / FITC-Bim BH3 peptide fluorescence polarization | Q07817 | inhibition, % at 10.9 µM | 320,000 compounds, 0.7% hits;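 active means inhibition above the mean of all tested compounds plus 3 SD, cutoff set per campaign, cut at about 30% in these data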;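 further: 0% = DMSO wells and 100% = unlabeled Bim-BH3 peptide competitor; inhibitors lower millipolarization by displacing the labeled peptide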
MEX-5 binding: C. elegans MEX-5 TCR-2 RNA binding activity; activity score (negative = inhibition of binding), % at 10 µM; MEX-5/FITC-TCR2 RNA binding, fluorescence polarization; stronger effect = lower value; 300,000 compounds, 0.38% hits; AID 1832; Q9XUB2;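 active means inhibition past about -25% in most replicates, and total fluorescence under double the plate's negative control median, limit read from the data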;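 further: 0% = DMSO and -100% = 5 µM competing unlabeled TCR2 RNA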
Target sequence (Q9XUB2 whole entry, looked up): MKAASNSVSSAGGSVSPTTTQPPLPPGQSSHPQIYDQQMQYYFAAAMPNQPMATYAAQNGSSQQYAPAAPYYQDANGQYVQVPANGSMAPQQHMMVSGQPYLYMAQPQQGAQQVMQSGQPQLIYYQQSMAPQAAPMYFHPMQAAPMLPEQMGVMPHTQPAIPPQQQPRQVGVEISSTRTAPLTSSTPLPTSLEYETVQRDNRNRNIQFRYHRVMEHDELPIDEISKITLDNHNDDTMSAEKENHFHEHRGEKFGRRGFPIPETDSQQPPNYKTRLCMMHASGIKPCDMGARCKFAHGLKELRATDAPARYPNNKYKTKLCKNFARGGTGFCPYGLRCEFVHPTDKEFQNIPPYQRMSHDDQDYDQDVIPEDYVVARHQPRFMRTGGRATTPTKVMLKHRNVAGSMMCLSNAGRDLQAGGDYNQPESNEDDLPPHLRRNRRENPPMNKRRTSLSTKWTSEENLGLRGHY
MCL1 BIM primary: disrupts human MCL1 binding to BIM-BH3 peptide; GST-MCL1 / FITC-Bim-BH3 fluorescence polarization; AID 2057; inhibition, % at 10.9 µM; 320,000 compounds, 0.68% hits; Q07820;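 active means inhibition above the mean inhibition of all tested compounds plus 3 SD, set per campaign, cut at about 40% in these data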;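 further: 0% = DMSO wells and 100% = unlabeled Bim-BH3 peptide control; higher means more loss of mP so more displacement of Bim peptide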
GLD-1 RNA inh: GLD-1-TGE RNA interaction inhibition (C. elegans); Q17339; purified GLD-1 + fluorescein TGE RNA, fluorescence polarization; inhibition, % at 5.96 µM; 320,000 compounds, 0.44% hits; AID 2280;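 active means percent inhibition above a per-plate cutoff, the plate mean of test compounds plus 3 SD, cut at about 30% in these data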;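 further: 0% = DMSO wells with GLD-1 and probe and 100% = wells lacking GLD-1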
eLon inh: E. coli protease La inhibition; 360,000 compounds, 0.42% hits; AID 602123; inhibition, % at 7.94 µM; P0A9M0; purified E. coli Lon protease, fluorescence polarization; in the data active means inhibition above about 13%, passing the limit was not always enough;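 further: 0% = enzyme with probe and DMSO and 100% = no enzyme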
EBV gp42 inh: blocks Epstein-Barr virus glycoprotein 42 binding; Q1HVG2; inhibition, % (tested at 21.74 µM); Fluorescence polarization binding assay, mP read-out; 220,000 compounds, 0.42% hits; in the data active means inhibition above about 50%
BCLXL inh confirm: counter-screen for MCL1 inhibitors: confirmation of human Bcl-xL inhibitors. shares compounds with MCL1 BIM primary. GST-Bcl-xL / FITC-Bim BH3 peptide FP binding. inhibition, % at 10.9 µM. 1,700 compounds, 54% hits;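 active means inhibition above a cutoff equal to the mean inhibition of all tested compounds plus 3 SD, cut at about 30% in these data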;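 further: 0% = DMSO wells and 100% = unlabeled Bim BH3 control peptide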
MCL1 BIM confirm: confirmation of human MCL1 and BIM-BH3 interaction inhibitors; shares compounds with MCL1 BIM primary; GST-MCL1 / FITC-Bim-BH3 fluorescence polarization; inhibition, % at 10.9 µM; 1,700 compounds, 61% hits;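 active means inhibition above the average of all tested compounds plus 3 SD, cut at about 40% in these data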;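 further: 0% = DMSO wells and 100% = unlabeled Bim-BH3 control peptide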
The depositor's hits bear a star; ? = inconclusive; . = not tested or not shown; + = active, no number; ! = not active in a repeat. Only some compounds are listed: those with a hit (about 1.5% of all), similar ones and a draw of the others.

SMILES	Bcl-xL primary	MEX-5 binding	MCL1 BIM primary	GLD-1 RNA inh	eLon inh	EBV gp42 inh	BCLXL inh confirm	MCL1 BIM confirm
Cc1ccc(S(=O)(=O)N(C)C)cc1NC(=O)COC(=O)Cc1cccs1	5	0	-8	0	-13	.	.	.
O=C1CCCC2=C1C(c1ccc(O)c(O)c1)Nc1ccc3ncccc3c12 (configuration not stated)	36*	-7	50*	7	3	9	41*	57*
Cc1cc(C(=O)O)ccc1-n1c(C)ccc1C	47*	-88*	98*	26	.	-10	89*	141*
CC(=O)c1cccc(N2C(=NC(=O)C3CCCCC3)SC3CS(=O)(=O)CC32)c1 (configuration not stated)	2	1	0	6	9	.	.	.
O=c1nc2s/c(=C\c3ccco3)c(=O)n2nc1Cc1ccc(F)cc1	13	0	53*	-4	-19	-4	27	68*
O=C(O)c1ccc(N=Nc2c(O)ccc3ncccc23)cc1	18	-10	51*	3	22	.	40*	59*
COc1ccc(NC(=O)c2cccc(S(=O)(=O)N3CCc4ccccc43)c2)cn1	61*	-7	60*	49*	1	28	46*	58*
CC1=CN2C(=N)/C(=C/c3ccco3)C(=O)N=C2S1	-7	-1	-9	-6	-15	-18	.	.
COCCOc1ccc(C(F)(F)F)cc1NC(=O)COC(=O)c1cc([N+](=O)[O-])ccc1N1CCOCC1	-1	1	-1	3	0	.	.	.
CC(=O)c1ccc(NC(=O)CN2CCN(S(=O)(=O)c3ccc4c(c3)OCCO4)CC2)cc1	.	.	.	.	-3	.	.	.
CCCCCCCCCCCC1=C(O)C(=O)C=C(O)C1=O	8	-1	52*	4	4	.	46*	76*
COc1ccc(OC)c(CN2CCSCC2)c1	.	0	.	.	3	.	.	.
Cc1ccc(S(=O)(=O)NCC(=O)N(CC(=O)NCC2CCCO2)Cc2ccc(Cl)cc2)cc1 (configuration not stated)	6	0	2	2	7	.	.	.
O=C(Cc1cccs1)Nc1nnc(Cc2ccccc2)s1	4	2	54*	-10	-34	28	8	44*
Cc1cc(=O)oc(C)c1C(=O)Nc1ccc2nsnc2c1	4	-3	10	-6	-5	.	.	.
N#CC1(C#N)C(c2ccccc2)OC23CCCCCC2C1(C#N)C(=N)O3 (configuration not stated)	36*	-9	48*	21	9	-1	78*	101*
COc1ccc2ccc3c(c2c1)N=C[C@]1(O3)N(C)c2ccccc2C1(C)C	40*	2	57*	5	-8	-20	39*	39
Cc1c(Br)c(=O)oc2c(Br)c(O)c(O)cc12	24	-11	68*	6	-9	-10	36*	84*
O=C(CNC(=O)c1ccc2c(c1)OCO2)N/N=C/c1cc(Br)ccc1O	-1	3	0	-2	-5	.	.	.
Cc1ccc(N=Cc2cc(Cc3ccccc3Cl)cc([N+](=O)[O-])c2O)c(O)c1	44*	-10	47*	-3	-3	-2	7	47*
CN(CC(=O)Nc1ccc(Cl)c(Cl)c1)CC(=O)Nc1ccc2c(c1)OCO2	2	.	5	8	-1	.	.	.
COc1ccc(OC)c(N2C(=O)[C@@H]3C(c4ccccc4Cl)=NO[C@@H]3C2=O)c1	12	-4	53*	3	-3	0	16	38
CC(Oc1ccccc1F)c1nnc(SCC(=O)N(c2ccccc2)C2CCS(=O)(=O)C2)o1 (configuration not stated)	.	.	.	5	-8	.	.	.
COc1ccc(/C=N/NC(=O)CCSc2nc3ccccc3s2)cc1OC	4	-2	6	3	-1	-2	.	.
O=C(NCc1cc(C(F)(F)F)ccc1Cl)c1cccc2c1C(=O)c1ccc(N3CCC(N4CCCCC4)CC3)cc1S2(=O)=O	.	.	.	.	-73	.	.	.
SMILES	Bcl-xL primary	MEX-5 binding	MCL1 BIM primary	GLD-1 RNA inh	eLon inh	EBV gp42 inh	BCLXL inh confirm	MCL1 BIM confirm
CCOc1ccc(CN(C)C(=O)CCc2ccc(S(=O)(=O)N3CCCCCC3)cc2)cc1	1	.	2	2	3	.	.	.
CCOC(=O)[C@@H]1[C@H]2COc3ccc(Br)cc3[C@@H]2N2C(=O)N(c3ccc(C(F)(F)F)cc3)C(=O)[C@@]12C	4	0	5	-1	6	.	.	.
CCOc1ccc(S(=O)(=O)Nc2ccc(O)c(Sc3ncn[nH]3)c2)cc1	6	-4	4	0	11	2	.	.
O=C(O)C1Nc2c(C(=O)N3CCOCC3)cccc2C2C=CCC12 (configuration not stated)	50*	-57*	68*	17	6	-3	42*	72*
COc1ccccc1C(CNC(=O)c1cc(S(=O)(=O)N2CCOCC2)ccc1C)N1CCCC1 (configuration not stated)	5	.	6	8	-8	.	.	.
Cc1ccc(S(=O)(=O)CCC(=O)OCc2nnc(-c3ccccc3)o2)cc1	.	.	.	3	-8	.	.	.
CCN(C(=O)C(C)N1C(=O)/C(=C/c2ccco2)SC1=S)C1CCS(=O)(=O)C1 (configuration not stated)	33*	-1	59*	12	2	.	25	56*
CC(c1nc2ccccc2c(=O)[nH]1)N(C)c1ccc2ccccc2c1 (configuration not stated)	74*	3	87*	78*	20	6	12	22
O=C(O)c1cc2ccccc2c(N=Nc2cccnc2)c1O	8	-1	4	-12	0	.	.	.
Cc1ccc2c(c1C)NC(C(=O)O)C1CC=CC21 (configuration not stated)	48*	-1	76*	-1	-6	87*!	47*	89*
Cc1ccccc1Nc1cc2ccccc2c(=O)[nH]1	82*	-22	81*	50*	-44	23	85*	93*
Cc1nc2c([nH]1)C1(CCN(Cc3ccccc3)CC1)C(C#N)=C(N)O2	163*	.	+	93*	10	14	32*	46*
COc1ccc(C2=NS(=O)(=O)N(C)C(C(=O)NCc3ccc4c(c3)OCO4)=C2)cc1OC	2	1	-7	0	7	.	.	.
O=c1ccc2cc3c([nH]c4ccc(Br)cc43)oc-2c1O	46*	-79*	85*	8	-32	-15	24	69*
Cc1ccc(S(=O)(=O)CCC(=O)OCC(=O)Nc2cc(C)on2)cc1	+	1	+	183*	-4	-6	9	-1
O=c1oc2c3c4c(cc2c(C(F)(F)F)c1CCN1CCOCC1)CCCN4CCC3	107*	?	122*	65*	-12	139*	107*	116*
O=C(Cn1c(Cn2c(-c3cnccn3)nc3ccccc32)nc2ccccc21)c1ccc(OC(F)(F)F)cc1	.	.	.	.	-12	.	.	.

Screening data from PubChem.
